A short description of assay [1]: S16 Schwann cell viability assay (CellTiter-Glo assay) (AID 624031).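 Further: cellular ATP luminescence as a viability measure; nearly all actives have a fitted effect of over 70% in size.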 Put shortly:
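Native S16 rat Schwann cells, 500-750 cells/well in DMEM with 10% FBS, dosed with compound after overnight culture and incubated 24h at 37 degree Celsius/5% CO2. Viability by CellTiter-Glo luminescence; % activity normalized to no-cell wells and DMSO-treated cells.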
For orientation: In ATP-based viability assays light output follows the ATP content of the culture.

For another assay, the system named is 3D7. The assay can be described thus: qHTS profiling for inhibitors of Plasmodium falciparum proliferation (AID 504749). Further: nearly all actives have a fitted effect of over 60% in size. Further: potency means the concentration at half of the fitted maximal effect. Conditions: P. falciparum in erythrocytes, SYBR Green DNA, 72 h; series mostly up to 28.7 µM. Put shortly:
(§1)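 SYBR Green fluorescence (ex 485 nm, em 535 nm) reports parasite DNA after 72 h compound exposure of infected red cells at 0.3% parasitemia, 2.5% hematocrit; signal normalized to 0.29 uM artemisinin and vehicle wells.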
On the technique in general: In qHTS, concentration-response curves come from the screen itself.

The test system of the next assay is ATS95. The assay is described as above. To be noted: P. falciparum in erythrocytes, SYBR Green DNA, 72 h; series mostly up to 28.7 µM. The method in brief: as §1
In the next assay the test system is CP191. The assay is described as above. To be noted: P. falciparum in erythrocytes, SYBR Green DNA, 72 h; series mostly up to 28.7 µM. The method in brief: as §1
Another assay deals with CP215. Described as above. Conditions: P. falciparum in erythrocytes, SYBR Green DNA, 72 h; series mostly up to 28.7 µM. The method in brief:
as §1

The next assay concerns CP247. The description is as above. To be noted: P. falciparum in erythrocytes, SYBR Green DNA, 72 h; series mostly up to 28.7 µM. The method in brief:
as §1

The next assay relates to CP260. Described as above. Conditions: P. falciparum in erythrocytes, SYBR Green DNA, 72 h; series mostly up to 28.7 µM. Put shortly: as §1
For another assay, the system named is CP266. The description is as above. Conditions: P. falciparum in erythrocytes, SYBR Green DNA, 72 h; series mostly up to 28.7 µM. The method in brief:
as §1

The next assay concerns CP291. The assay is described as above. Conditions: P. falciparum in erythrocytes, SYBR Green DNA, 72 h; series mostly up to 28.7 µM. The method in brief:
as §1

In the next assay the test system is CP335. The assay is described as above. Conditions: P. falciparum in erythrocytes, SYBR Green DNA, 72 h; series mostly up to 28.7 µM. Put shortly:
as §1

Another assay relates to DIV17. The description is as above. Conditions: P. falciparum in erythrocytes, SYBR Green DNA, 72 h; series mostly up to 28.7 µM. Put shortly: as §1
For the next assay, the system named is DIV30. Described as above. Conditions: P. falciparum in erythrocytes, SYBR Green DNA, 72 h; series mostly up to 28.7 µM. The method in brief: as §1
The test system of the next assay is P93_24. Described as above. To be noted: P. falciparum in erythrocytes, SYBR Green DNA, 72 h; series mostly up to 28.7 µM. The method in brief: as §1
The next assay has as its system P94_40. The description is as above. Conditions: P. falciparum in erythrocytes, SYBR Green DNA, 72 h; series mostly up to 28.7 µM. Put shortly:
as §1

For another assay, the system named is PAD. The assay is described as above. Conditions: P. falciparum in erythrocytes, SYBR Green DNA, 72 h; series mostly up to 28.7 µM. The method in brief:
as §1

The test system of another assay is PC26. The description is as above. Conditions: P. falciparum in erythrocytes, SYBR Green DNA, 72 h; series mostly up to 28.7 µM. Put shortly:
as §1

For a further assay, the system named is SC27B. The assay is described as above. To be noted: P. falciparum in erythrocytes, SYBR Green DNA, 72 h; series mostly up to 28.7 µM. Put shortly: as §1
The next assay concerns TAB113. The assay is described as above. To be noted: P. falciparum in erythrocytes, SYBR Green DNA, 72 h; series mostly up to 28.7 µM. The method in brief:
as §1

In the next assay the test system is TAB165. The assay is described as above. Conditions: P. falciparum in erythrocytes, SYBR Green DNA, 72 h; series mostly up to 28.7 µM. Put shortly:
as §1

In a further assay the test system is 7G8. Described as above. To be noted: P. falciparum in erythrocytes, SYBR Green DNA, 72 h; series mostly up to 28.7 µM. Put shortly:
as §1

The values that follow come from PubChem BioAssay (NCATS).

Molecules are shown by their SMILES. Records with an inconclusive call do not appear. Active and inactive are the calls of the source. The call rests on the fitted dose curve; in most records, active means well fitted curve in the direction sought with a large enough effect; inconclusive means small, poorly fitted or top-dose-only effect, or another doubt; inactive means no such curve, though single readings can be large; an effect the other way counts as inactive or inconclusive.

On to `C[C@@H]1CC2C3CCC4=CC(=O)C=C[C@]4(C)[C@@]3(F)[C@@H](O)C[C@]2(C)[C@@]1(O)C(=O)COC(=O)c1cccc(S(=O)(=O)O)c1` (stereo partly specified), for which the Potency entry (in assay [1]; in the assay on 3D7; with ATS95; in the assay on CP191; in the assay with CP215; with CP247) was “inactive” each time. In addition, the Potency entry with CP260, in the assay on CP266, in the assay on CP291, with CP335, in the assay with DIV17 and in the assay on DIV30 was “inactive” each time. The Potency result in the assay with P93_24, in the assay on P94_40, with PAD, in the assay with PC26, in the assay with SC27B and in the assay on TAB113 was “inactive” throughout. Besides, in the assay on TAB165, the Potency result is “inactive”.
Regarding `Nc1nc(/C(=C/CC(=O)O)C(=O)NC2C(=O)N3C(C(=O)O)=CCSC23)cs1` (stereo unspecified), the Potency result (in assay [1]; in the assay on 3D7; with 7G8; with ATS95; in the assay with CP191; in the assay with CP215) was “inactive” throughout. In addition, the Potency result in the assay on CP247, in the assay on CP260, in the assay on CP266, with CP291, in the assay with CP335 and in the assay on DIV17 was “inactive” throughout. In addition, the Potency entry in the assay on DIV30, in the assay with P93_24, with P94_40, in the assay on PAD, with PC26 and in the assay on SC27B was “inactive” throughout. Moreover, the Potency result in the assay on TAB113 and with TAB165 was “inactive” in each case.
On to `C[C@@H](O)[C@@H]1C(=O)N2C(C(=O)O)=C([C@H]3CCCO3)S[C@H]12`, for which the Potency result (in assay [1]; in the assay with 3D7; with 7G8; in the assay with ATS95; with CP191; in the assay with CP215) was “inactive” each time. Besides, the Potency entry with CP247, in the assay with CP260, in the assay with CP266, with CP291, with CP335 and in the assay on DIV17 was “inactive” in each case. In addition, the Potency entry with DIV30, in the assay with P93_24, in the assay with P94_40, in the assay on PAD, in the assay with PC26 and in the assay on SC27B was “inactive” in each case. The Potency result with TAB113 and in the assay with TAB165 was “inactive” throughout.
In the case of `Clc1ccc(CS[C@@H](Cn2ccnc2)c2ccc(Cl)cc2Cl)cc1`, the Potency result in [1] is “inactive”. For the same molecule, the Potency in the assay on 3D7 is 2.82 µM (active); in the assay on 7G8, 0.562 µM (active); with ATS95 it was 3.55 µM (active); in the assay with CP191, 3.55 µM (active); with CP291, 5.73 µM (active); in the assay with CP335, 1.28 µM (active). The Potency with DIV17 is 5.1 µM (active); in the assay with DIV30, 3.22 µM (active); in the assay with P93_24, 1.26 µM (active); with P94_40 it was 3.55 µM (active); in the assay with PAD it was 3.16 µM (active); in the assay with SC27B it was 2.82 µM (active). In addition, the Potency in the assay with TAB165 is 0.708 µM (active).
Regarding `C=C[C@@]1(C)C[C@H](OC(=O)CSC(C)(C)CNC(=O)[C@@H](N)C(C)C)[C@@]2(C)C(C)CC[C@@]3(CCC(=O)[C@@H]32)[C@H](C)[C@H]1O` (stereo partly specified), the Potency in the assay with 3D7 is 8.91 µM (active); in the assay with 7G8, 2.51 µM (active); in the assay with ATS95, 5.01 µM (active); in the assay with CP191 it was 3.98 µM (active); with CP215, 1.69 µM (active); in the assay with CP247 it was 4.47 µM (active). Also, the Potency was 3.98 µM (active) in the assay on CP260; 1.69 µM (active) with CP291; 1.2 µM (active) with CP335; 7.57 µM (active) with DIV17; 7.57 µM (active) in the assay on DIV30; 0.501 µM (active) with P93_24. In addition, the Potency in the assay with P94_40 is 1.58 µM (active); in the assay on PAD, 4.47 µM (active); with PC26, 6.01 µM (active); with SC27B, 5.62 µM (active); in the assay on TAB113, 5.62 µM (active); in the assay on TAB165 it was 4.47 µM (active).
